Screening data as filed in PubChem BioAssay.
HSF-1 act = increases HSF-1 driven luciferase reporter signal; AID 504408; activation, % at 9 µM; actives 1.7% (n = 300,000); NIH3T3-HGL HSF-1 luciferase reporter, MG132, 8 h; 100% = twice DMSO control signal;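 active = mean replicate activation of at least 50% with a set share of replicates each reaching 50%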;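 note: 0% = median of the neutral control wells and 100% = twice that signal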
GAA850 FXN act = activators of GAA850 frataxin (FXN) promoter; HEK293 lucGAA850 FXN promoter luciferase reporter, 24 h; percent of 10 µM SAHA response; activation, % at 6 µM; actives 0.56% (n = 360,000); AID 540364;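 active = activation above the average of all compounds screened plus 3 SD, cutoff fixed separately per campaign, cut at about 7.5% in these data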;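 note: 0% = DMSO wells and 100% = 10 µM SAHA wells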
DAX1 inh = NR0B1 (DAX1) inhibition | P51843 | HEK293 Gal4-DAX1 luciferase reporter, luminescence | inhibition, % at 6.75 µM | actives 0.99% (n = 340,000) | AID 504766;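 active = inhibition above the mean over all tested compounds plus 3 SD, cut at about 4.2% in these data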;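 note: 0% = DAX1-transfected cells with DMSO and 100% = empty-vector control cells with DMSO; inhibition shows as a rise in luminescence from relieved DAX1 repression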
Target sequence (P51843 207-470 limits assumed): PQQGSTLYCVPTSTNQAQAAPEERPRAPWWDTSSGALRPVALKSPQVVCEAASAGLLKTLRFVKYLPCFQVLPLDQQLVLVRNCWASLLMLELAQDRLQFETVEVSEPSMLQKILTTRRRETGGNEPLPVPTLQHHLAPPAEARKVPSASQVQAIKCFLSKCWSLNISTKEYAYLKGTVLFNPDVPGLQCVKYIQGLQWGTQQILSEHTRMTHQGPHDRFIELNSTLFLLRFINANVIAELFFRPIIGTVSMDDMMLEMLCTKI
HSF1 inhib = HSF1 inhibition; actives 0.77% (n = 300,000); activity change, negative = inhibition, % at 7.5 µM (by protocol); NIH3T3-HGL HSE-luciferase, MG132-induced, luminescence 8 h; hits give low values;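 active = more than half of replicate wells show activity change below -50%, luminescence cut by over half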;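 note: luciferase reports HSF-1 transcriptional activity via heat shock element; 0% = median of DMSO wells and -100% = zero luminescence signal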
AHR activator = activators of human aryl hydrocarbon receptor; activation, % at 5 µM; AHR-responsive luciferase reporter cells, luminescence; P35869; actives 2.5% (n = 320,000); in the data active = activation above about 47%;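 note: 0% = vehicle wells and 100% = reference agonist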
Numbers without * were called inactive. The list is not random: actives were taken first. Their share in the collection is about 5.4%.

`NNC(=O)c1oc2nc(-c3cccs3)cc(-c3ccco3)c2c1N` gave HSF-1 act -7, GAA850 FXN act -1, DAX1 inh -1, HSF1 inhib -1 and AHR activator 48*.
COc1ccccc1-n1cc(-c2ccc([N+](=O)[O-])cc2)[nH]c1=S was read as HSF-1 act 35, GAA850 FXN act 1, DAX1 inh -2, HSF1 inhib 6 and AHR activator 63*.
For CC1(C)C(/C=C/C=C/C=C/C=C2\N(CCCCS(=O)(=O)O)c3ccc4ccccc4c3C2(C)C)=[N+](CCCCS(=O)(=O)[O-])c2ccc3ccccc3c21 the results were GAA850 FXN act 1, DAX1 inh -1 and AHR activator -1.
Screening Cc1ccc(NC(=O)CSc2ncccc2C(=O)Oc2cccc([N+](=O)[O-])c2)cc1Cl returned HSF-1 act 82*, GAA850 FXN act 4, DAX1 inh 1, HSF1 inhib 32 and AHR activator 25.
O=C(CN1CCN(Cc2ccccc2Cl)CC1)N/N=C/C=C/c1ccco1 was read as HSF-1 act 39, GAA850 FXN act 2, HSF1 inhib 8 and AHR activator 38.
Screening N#Cc1ccccc1OCC(=O)Nc1ccc2c(c1)OCCCO2 returned HSF-1 act -9, GAA850 FXN act 6, DAX1 inh 0, HSF1 inhib 4 and AHR activator -4.
Screening O=c1c2c([nH]c3ccc(Br)cc13)CCCC2 returned HSF-1 act 0, GAA850 FXN act 0, DAX1 inh -1, HSF1 inhib -5 and AHR activator 1.
For COc1ccc2sc(-c3ccc(N(C)C)cc3)c(C#CC(C)(C)O)c2c1 the results were GAA850 FXN act 6, DAX1 inh 1 and AHR activator 28.
`Fc1ccc(OCc2nc(-c3cccs3)no2)cc1` gave HSF-1 act 65*, GAA850 FXN act 3, DAX1 inh 3, HSF1 inhib 31 and AHR activator -3.
O=C(CC1C(=O)N(Cc2ccccc2)C(=S)N1CCN1CCOCC1)Nc1ccc(F)cc1 (centres undefined) was read as HSF-1 act 61*, GAA850 FXN act -2, HSF1 inhib 20 and AHR activator 0.
`Clc1ccc(COn2c(-c3ccccc3)nc3ccccc32)cc1` gave HSF-1 act 16, GAA850 FXN act 0, DAX1 inh -1, HSF1 inhib 6 and AHR activator 5.
Screening CCCn1nnc(NC(=S)NC(=O)c2ccccc2OC)n1 returned GAA850 FXN act 2, DAX1 inh 0 and AHR activator 57*.
COc1ccc(-c2nc3cnccn3c2Nc2ccc(C)cc2)cc1 was read as HSF-1 act 10, GAA850 FXN act 4, DAX1 inh 0, HSF1 inhib 14 and AHR activator 65*.
For COc1ccc(-c2ccc(S(=O)(=O)N3CCCC3)cc2)cc1 the results were HSF-1 act 19, GAA850 FXN act 2, DAX1 inh 5.2*, HSF1 inhib -3 and AHR activator 0.
O=c1c2cnn(-c3ccccc3)c2nc(-c2cccs2)n1-c1ccc(Br)cc1 was read as HSF-1 act -1, GAA850 FXN act -1, DAX1 inh 1, HSF1 inhib 7 and AHR activator 4.
`CC(C)c1nnc(NC(=O)c2nc(S(=O)(=O)Cc3ccccc3F)ncc2Cl)s1` gave HSF-1 act -82, HSF1 inhib -80* and AHR activator 0.
`O=C(CSc1nnc2ccc(-c3cccnc3)nn12)Nc1ccc(F)cc1` gave HSF-1 act -1, GAA850 FXN act -3, DAX1 inh -1, HSF1 inhib 0 and AHR activator 61*.
`Cc1ccc(NS(=O)(=O)c2ccc(NC(=O)c3ccccc3C(=O)O)cc2)cc1C` gave HSF-1 act 4, GAA850 FXN act -1, HSF1 inhib 0 and AHR activator -5.
Cc1nc(NCc2ccco2)c2c(C)c(C)sc2n1 was read as HSF-1 act -55, GAA850 FXN act -7, DAX1 inh -3, HSF1 inhib -47 and AHR activator -10.
Screening COc1ccccc1C(=O)Nc1nnc(S(=O)(=O)N2CCC(C)CC2)s1 returned HSF-1 act 9, GAA850 FXN act 1, DAX1 inh 5.0*, HSF1 inhib 3 and AHR activator 11.
CCCCC1(COC(=O)CCC(=O)O)C(=O)N(c2ccccc2)N(c2ccccc2)C1=O was read as GAA850 FXN act 0, DAX1 inh -1 and AHR activator -2.
CCn1cc(SCC(=O)N2CCOCC2)c2ccccc21 was read as HSF-1 act 15, GAA850 FXN act 0, DAX1 inh 2, HSF1 inhib 10 and AHR activator 4.
For CC(C)OC(=O)Cc1nc2sc(-c3ccccc3)cc2c(=O)[nH]1 the results were HSF-1 act 52*, GAA850 FXN act 2, DAX1 inh 1, HSF1 inhib 28 and AHR activator 4.
For COc1ccccc1N1CCN(CC(=O)Nc2ccccc2C(=O)NCCc2ccccc2)CC1 the results were GAA850 FXN act 1, DAX1 inh 1 and AHR activator 63*.
For COc1ccc(-c2cc(-c3c(O)c(OC)c4occc4c3OC)[nH]n2)cc1OC the results were HSF-1 act 0, GAA850 FXN act 7, DAX1 inh 0, HSF1 inhib 0 and AHR activator -5.
O=C1/C(=C/N(C(=O)c2ccco2)c2ccc(Br)cc2)Sc2ccccc21 was read as HSF-1 act 19, GAA850 FXN act -1, DAX1 inh 4.7*, HSF1 inhib 14 and AHR activator 35.
`Cc1ccsc1/C=N/NC(=O)c1nnn(-c2nonc2N)c1CSc1ccccc1` gave HSF-1 act -1, GAA850 FXN act 0, DAX1 inh 0, HSF1 inhib 0 and AHR activator 0.
Cc1ccc2nc(NC(=O)CCn3c(=O)sc4ccccc43)sc2c1 was read as HSF-1 act 14, GAA850 FXN act -1, DAX1 inh 0, HSF1 inhib -1 and AHR activator 18.
`CC(C)c1ccccc1-n1c(-c2cccnc2)n[nH]c1=S` gave HSF-1 act -71, GAA850 FXN act 1, DAX1 inh 1, HSF1 inhib -65* and AHR activator 0.
`O=C(/C=C/c1ccccc1)Nc1nnc(-c2ccco2)o1` gave HSF-1 act -1, GAA850 FXN act -1, DAX1 inh -1, HSF1 inhib -6 and AHR activator 7.
Screening CC1(C(=O)Nc2cccc(Oc3ccccc3)c2)CCN1Cc1cc2ccccc2o1 (centres undefined) returned GAA850 FXN act 1.
For CCOc1ccc(NC(=O)CN(C)C(=O)c2ccc(OCC(=O)N3CCOCC3)c(OC)c2)cc1OCC the results were GAA850 FXN act 1 and DAX1 inh 1.
For OCC1OC(n2cnc3c(N4CCCCC4)ncnc32)C(O)C1O (centres undefined) the results were GAA850 FXN act 0 and DAX1 inh 1.
CCN(CC(=O)Nc1ccc(NC(C)=O)cc1)C(=O)CCCSc1nc2ccccc2[nH]1 was read as HSF-1 act 3, GAA850 FXN act 2, DAX1 inh 0, HSF1 inhib -5 and AHR activator -1.
